Screening results from PubChem BioAssay.
IL1B secr inh: blocks inflammasome-driven IL-1 beta release; 360,000 tested, 4.7% active; AID 743279; THP-1 LPS/ATP IL-1B secretion, AlphaLISA, 16 h; active compounds read low; activity change, % at 57.5 µM; in the data active = activity change below about -50%; inconclusive = mostly about -30% to -49%
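Secreted IL-1B measured by AlphaLISA bead assay after 16 h compound exposure of THP-1 cells; compounds (final up to 57.5 uM) added 1 h before LPS (250 ng/mL) and ATP (1.25 mM) stimulation; lower signal means less secretion.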
HT1080 IDH1KD tx: toxicity to HT-1080 IDH1 knockdown cells (counter line) | Potency, µM (doses to about 46.1 µM), inactives show at the top dose activity, negative = toxicity, hits mostly cytotoxic | 360,000 tested, 2% active | HT-1080 IDH1 knockdown viability, ATP luminescence, 48 h;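 also: potency is read from the fitted curve at half-maximal effect; 0% = DMSO wells and -100% = cell-free medium wells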
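CellTiter-Glo luminescence after 48 h compound exposure at 37 degrees C of IDH1-knockdown HT-1080 cells in 5% FBS RPMI. %Activity scaled between DMSO wells and cell-free media wells, with curves fitted and assigned curve classes.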
DT40 TDP1 CPT: growth inhibition of DT40 Tdp1-/-;hTDP1 cells with camptothecin (screen for TDP1 inhibitors); chicken DT40 Tdp1-/-;hTDP1 cells + 20 nM CPT, ATP luminescence, 48 h; Potency, µM (doses to about 46.2 µM), without a hit: at the highest dose activity change, negative = growth inhibition, usual class: inhibitors; 420,000 tested, 12% active; AID 686979; also: potency is read from the fitted curve at half-maximal effect; nearly all actives have a fitted effect of over 55% in size
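Chicken DT40 Tdp1-/- cells stably complemented with human TDP1 were seeded at 400 cells/well in medium containing 20 nM camptothecin, exposed to pin-transferred compounds, and grown at 37 °C for at least 48 hr. Viability was read as ATP luminescence.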
DT40 TDP1 no CPT: qHTS for Inhibitors of human tyrosyl-DNA phosphodiesterase 1 (TDP1): qHTS in cells in absence of CPT | DT40 Tdp1-/- hTDP1 cells, no CPT, ATP luminescence, 48 h | Potency, µM (doses to about 46.2 µM), without a hit: at the highest dose activity change, negative = growth inhibition, usual class: inhibitors | 420,000 tested, 15% active; also: potency is read from the fitted curve at half-maximal effect; nearly all actives have a fitted effect of over 55% in size
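A cellular qHTS used chicken DT40 cells lacking endogenous Tdp1 but carrying stably transfected human TDP1. Compounds were applied without camptothecin, and cell growth kinetics were judged by ATP-dependent luminescence after ≥48 hr.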
12-LOX inh: blocks human arachidonate 12S-lipoxygenase; AID 1671190; 580,000 tested, 1.1% active; P18054; purified 12hLO, xylenol orange hydroperoxide absorbance; Potency, µM (top dose mostly 108 µM), without a hit: at the highest dose activity change, negative = inhibition, usual class: inhibitors; also: potency is read from the fitted curve at half-maximal effect
Target sequence (P18054 whole entry, looked up): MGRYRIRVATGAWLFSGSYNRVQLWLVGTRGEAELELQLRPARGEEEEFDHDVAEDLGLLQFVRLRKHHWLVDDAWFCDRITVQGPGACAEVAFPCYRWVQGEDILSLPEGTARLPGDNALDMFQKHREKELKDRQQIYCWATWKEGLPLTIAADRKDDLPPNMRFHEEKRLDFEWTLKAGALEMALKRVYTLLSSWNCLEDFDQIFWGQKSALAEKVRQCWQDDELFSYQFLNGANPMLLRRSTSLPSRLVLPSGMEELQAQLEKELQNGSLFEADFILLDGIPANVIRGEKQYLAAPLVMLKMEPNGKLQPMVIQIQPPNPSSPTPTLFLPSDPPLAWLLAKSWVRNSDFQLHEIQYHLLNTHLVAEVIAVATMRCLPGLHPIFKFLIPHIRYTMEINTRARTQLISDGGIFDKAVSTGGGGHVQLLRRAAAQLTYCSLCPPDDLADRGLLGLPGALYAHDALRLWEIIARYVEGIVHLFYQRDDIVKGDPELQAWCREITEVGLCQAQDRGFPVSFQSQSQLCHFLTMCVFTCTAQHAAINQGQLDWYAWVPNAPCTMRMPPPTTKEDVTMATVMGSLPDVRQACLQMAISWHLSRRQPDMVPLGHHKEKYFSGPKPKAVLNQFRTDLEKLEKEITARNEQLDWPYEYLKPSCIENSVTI
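Hydroperoxide product was detected by ferrous iron/xylenol orange as the 573 to 405 nm absorbance ratio. Arachidonic acid at 40 uM (final) was turned over for 30 min at room temperature by 150 nM human 12hLO, pH 7.0 Hepes buffer, after 15 min compound preincubation.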
HT1080-NT tox: kills 2HG-producing HT-1080-NT fibrosarcoma cells | Potency, µM (highest dose often 46.1 µM), for the others: top-dose activity, negative = less viability, most hits filed as cytotoxic | AID 686970 | 360,000 tested, 1.6% active | HT-1080-NT fibrosarcoma viability, CellTiter-Glo ATP luminescence, 48 h;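 also: NT is the 2HG producing partner of a matched IDH1 knockdown line; potency is read from the fitted curve at half-maximal effect; 0% = DMSO-treated cells and -100% = media-only wells without cells; nearly all actives have a fitted effect of over 55% in size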
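Luminescent CellTiter-Glo readout after 48 hours of compound exposure at 37 degrees C defined viability of HT-1080-NT cells. Activity was normalized to DMSO wells and cell-free media wells; concentration-response curves were fitted and assigned curve classes.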
* = called active by the depositor. Shown is part of a subset that was picked to be rich in hits. Unless noted, calls follow the shape of the dose curve; as a rule, active = well fitted curve in the direction sought with a large enough effect; inconclusive = small, poorly fitted or top-dose-only effect, or another doubt; inactive = no such curve, though single readings can be large; an effect the other way counts as inactive or inconclusive. Unless noted, % is scaled to controls: 0 for no effect and ±100 for the full control effect.

Screening Cc1onc(-c2ccccc2)c1C(=O)Nc1sc2c(c1C(N)=O)CCC2 returned IL1B secr inh -50*, HT1080 IDH1KD tx -1%, DT40 TDP1 CPT -25%, DT40 TDP1 no CPT inconclusive, 12-LOX inh -19% and HT1080-NT tox -29%.
For CCOC(=O)c1cnc2c(Cl)c(Cl)ccc2c1Nc1ccc(N(C)C)cc1 the results were DT40 TDP1 CPT -17%, DT40 TDP1 no CPT inconclusive and 12-LOX inh inconclusive.
For COc1ccc(/C=N/N2CCN(c3ccccc3OC)CC2)cc1OC the results were IL1B secr inh 8, HT1080 IDH1KD tx 1%, DT40 TDP1 CPT -6%, DT40 TDP1 no CPT -18%, 12-LOX inh 19% and HT1080-NT tox 13%.
Screening COc1cccc(CNC(C)C)c1OCc1ccccc1 returned 12-LOX inh -8%.
Screening O=C(O)CCCCNCc1ccccc1 returned IL1B secr inh 1, HT1080 IDH1KD tx -2%, DT40 TDP1 CPT -11%, DT40 TDP1 no CPT -7%, 12-LOX inh 6% and HT1080-NT tox 8%.
Screening c1ccc(-c2ccc(OCCCn3cncn3)cc2)cc1 returned IL1B secr inh -23, HT1080 IDH1KD tx -29%, DT40 TDP1 CPT inconclusive, DT40 TDP1 no CPT inconclusive, 12-LOX inh 1.4µM* and HT1080-NT tox -9%.
For COCCn1c(=O)[nH]c2cc(C(=O)N3CCN(c4cccc(C)c4C)CC3)ccc2c1=O the results were IL1B secr inh -27, HT1080 IDH1KD tx -1%, DT40 TDP1 CPT 15µM*, DT40 TDP1 no CPT 21µM*, 12-LOX inh -12% and HT1080-NT tox -1%.
O=C(CSc1nnc(C2CCCCC2)n1Cc1ccccc1)NCc1ccco1 was read as IL1B secr inh -20, HT1080 IDH1KD tx 0%, DT40 TDP1 CPT 16µM*, DT40 TDP1 no CPT 16µM*, 12-LOX inh 0% and HT1080-NT tox 0%.
`Cn1c(=O)c2c(nc(N3CCOCC3)n2Cc2cccc(Br)c2)n(C)c1=O` gave DT40 TDP1 CPT 9.2µM*, DT40 TDP1 no CPT 5.8µM* and 12-LOX inh 0%.
For CCC(C)Nc1sc(S(C)(=O)=O)nc1S(=O)(=O)c1ccc(C)cc1 (stereo unspecified) the results were 12-LOX inh 11%.
For COc1ccc(NS(=O)(=O)c2c(F)cc(F)c(Cl)c2F)cc1S(=O)(=O)N1CCCCC1 the results were IL1B secr inh -53*, HT1080 IDH1KD tx -3%, DT40 TDP1 CPT 2%, DT40 TDP1 no CPT -4%, 12-LOX inh -2% and HT1080-NT tox -7%.
COc1ccc(CCNC(=O)c2ccc3c(c2)CCN3S(=O)(=O)c2ccccc2)cc1 was read as DT40 TDP1 CPT 3.7µM*, DT40 TDP1 no CPT 21µM* and 12-LOX inh 5%.
Screening Cc1nc(C)c(C(=O)N2CCCCCCNC(=O)[C@@H]3CCC[C@@H]32)s1 returned 12-LOX inh 30%.
For O=C(O)CCN1C(=O)c2ccc(NC(=O)CCc3ccccc3)cc2C1=O the results were IL1B secr inh 7, HT1080 IDH1KD tx 2%, DT40 TDP1 CPT 15%, DT40 TDP1 no CPT -1%, 12-LOX inh 0% and HT1080-NT tox 1%.
CN1CCN(C(N)=NC(=O)c2ccccc2)CC1 was read as IL1B secr inh 13, HT1080 IDH1KD tx 3%, DT40 TDP1 CPT -4%, DT40 TDP1 no CPT -12%, 12-LOX inh -24% and HT1080-NT tox 11%.
`O=S(=O)(NCc1nc2cccnc2n1Cc1ccccc1Cl)c1ccc2c(c1)CCCC2` gave DT40 TDP1 CPT inconclusive, DT40 TDP1 no CPT 16µM* and 12-LOX inh -8%.
For CSc1ccccc1NC(=O)c1ccsc1 the results were 12-LOX inh -28%.
Screening C#CCN(CC=C)C(=O)c1ccccc1OC1CCN(C(=O)c2cccnc2)CC1 returned 12-LOX inh 12%.
CCCC1COC(Cn2cncn2)(c2ccc(C)cc2)O1 (stereo unspecified) was read as IL1B secr inh 9, HT1080 IDH1KD tx 10%, DT40 TDP1 CPT 23µM*, DT40 TDP1 no CPT 11µM*, 12-LOX inh 19% and HT1080-NT tox 0%.
Screening C=C(C)C1CC=C(C)/C(=N/NC(=O)Nc2ccccc2)C1 (stereo unspecified) returned 12-LOX inh 5%.
Screening COC(=O)c1ccc(NCc2c(O)ccc(O)c2Br)cc1Cl returned IL1B secr inh -119*, HT1080 IDH1KD tx -24%, DT40 TDP1 CPT 2.6µM*, DT40 TDP1 no CPT 4.6µM*, 12-LOX inh 0.89µM* and HT1080-NT tox -12%.
For O=C(c1ccc(Cl)cc1)C(Cn1cncn1)C(Sc1ccccc1)c1ccccc1 (stereo unspecified) the results were IL1B secr inh -61*, HT1080 IDH1KD tx inconclusive, DT40 TDP1 CPT inconclusive, DT40 TDP1 no CPT inconclusive, 12-LOX inh -18% and HT1080-NT tox inconclusive.
`Cn1nc(C(=O)N2CCC(OCCOc3ccccc3)CC2)c2ccccc21` gave 12-LOX inh 26%.
CCC(=O)Nc1ccc2nc(SCCOc3ccc(C)cc3)sc2c1 was read as DT40 TDP1 CPT inconclusive, DT40 TDP1 no CPT inconclusive and 12-LOX inh 0%.
CNC(=O)[C@@H]1CN(C(=O)c2ccc(F)c(F)c2)C[C@H]1COC was read as 12-LOX inh 22%.
`CCN(CC)c1ccc(NC(=O)c2sc3nc(-c4ccccc4)cn3c2C)cc1` gave DT40 TDP1 CPT 3.7µM*, DT40 TDP1 no CPT 5.2µM* and 12-LOX inh inconclusive.
Cc1nc(NC2=NCN(CCCN3CCOCC3)CN2)nc2c(C)cccc12 was read as IL1B secr inh -61*, HT1080 IDH1KD tx -13%, DT40 TDP1 CPT inconclusive, DT40 TDP1 no CPT 16µM* and HT1080-NT tox -5%.
CCOc1ccc(-c2cn3c(n2)sc2cc(C(=O)NCCCN4CCCCCC4)ccc23)cc1 was read as DT40 TDP1 CPT 5.8µM*, DT40 TDP1 no CPT 6.5µM* and 12-LOX inh inconclusive.
Screening Cc1ccsc1/C=N/n1c(-c2cc(-c3ccccc3)n[nH]2)n[nH]c1=S returned IL1B secr inh 19, HT1080 IDH1KD tx -3%, DT40 TDP1 CPT inconclusive, DT40 TDP1 no CPT inconclusive, 12-LOX inh inconclusive and HT1080-NT tox -4%.
